# Assay results as given in PubChem BioAssay AID2551 (National Center for Advancing Translational Sciences (NCATS), 2010).
# Among all 310,000 compounds or so, about 17,000 (5.5%) were called active. Roughly 11% stayed inconclusive and do not appear here. Calls follow the shape of the dose curve; as a rule, active = well fitted inhibition curve with a large enough effect; inconclusive = small, poorly fitted or top-dose-only effect, or effect the other way; inactive = no such curve, though single readings can be large or run the other way. The list comes from a sample in which actives are over-represented; it also holds similar structures and randomly drawn compounds. Where a call stands in place of a potency, no number is given.
# Target: Nuclear receptor ROR-gamma (Mus musculus) (UniProt P51450)
# Sequence (P51450 whole entry, looked up): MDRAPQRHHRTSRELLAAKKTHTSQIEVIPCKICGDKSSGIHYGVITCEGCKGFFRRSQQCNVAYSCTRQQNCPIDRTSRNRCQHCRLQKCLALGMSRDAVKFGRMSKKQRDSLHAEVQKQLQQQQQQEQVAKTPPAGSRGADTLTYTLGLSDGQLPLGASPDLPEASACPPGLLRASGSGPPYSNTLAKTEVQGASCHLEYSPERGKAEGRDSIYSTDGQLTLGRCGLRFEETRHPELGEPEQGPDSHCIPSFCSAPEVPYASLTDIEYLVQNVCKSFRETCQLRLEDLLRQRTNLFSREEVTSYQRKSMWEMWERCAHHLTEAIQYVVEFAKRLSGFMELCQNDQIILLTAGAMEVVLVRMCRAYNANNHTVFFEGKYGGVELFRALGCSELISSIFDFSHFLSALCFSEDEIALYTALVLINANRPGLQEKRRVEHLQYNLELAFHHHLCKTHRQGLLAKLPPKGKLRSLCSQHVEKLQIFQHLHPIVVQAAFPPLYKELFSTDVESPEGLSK
# Assay: qHTS for inhibitors of ROR gamma transcriptional activity; also: nearly all actives have a fitted effect of over 60% in size
# Conditions: Drosophila S2 Gal4-RORgamma UAS-luciferase reporter, 20 h; series mostly up to 53.6 µM
# Method in brief: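 Read-out: Photinus luciferase luminescence; inhibitors lower reporter signal. Insect Schneider cells with Gal4-ROR gamma fusion under metallothionein promoter, UAS reporter; 700 uM final copper sulfate induction, 20 hr, ambient temperature.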
# Potency is read from the fitted curve at half-maximal effect.
Compound,Potency,"activity change, negative = inhibition"
Cc1c(Cl)cccc1NC(=O)CSc1ccc(-c2cccnc2)nn1,inactive,
Cc1ccccc1NC(=O)CSc1ccc2nnc(-c3ccccn3)n2n1,inactive,
O=C(C1CCCO1)N1CCN(C(=S)Nc2cccc(Cl)c2)CC1 (configuration not stated),inactive,
COCCn1cnc2c1c(=O)n(Cc1ccc(Br)cc1)c(=O)n2Cc1ccccc1,inactive,
O=c1oc2ccccc2cc1-c1csc(Nc2ccc(O)cc2)n1,inactive,
Cc1ccccc1N1CCN(C2CCCN(C(=O)c3cn4c(C)cccc4n3)C2)CC1 (configuration not stated),inactive,
Cc1nn(Cc2ccc(C(=O)N3N=C(C(F)F)CC3(O)C(F)F)cc2)c(C)c1[N+](=O)[O-] (configuration not stated),12.6 µM (active),
COc1ccccc1N(C)C(=O)c1cc(S(=O)(=O)N2CCc3ccccc32)cn1C,inactive,
S=C(c1ccc(-c2ccccc2)o1)N1CCCCC1,10 µM (active),
Cc1c(CCC(=O)N[C@@H](CC(C)C)C(=O)O)c(=O)oc2c(C)c3oc4c(c3cc12)CCCC4,inactive,
Cc1c(Cl)cccc1NC(=S)NCc1ccc2c(c1)OCO2,7.08 µM (active),
C=CCn1c(SCC(=O)NCCCO)nc2sc3c(c2c1=O)CCC3,inactive,
O=S(=O)(NCc1cccnc1)c1ccc(Br)s1,inactive,
COc1ccc(-c2noc(CNC(=O)C(C)Oc3ccccc3)n2)cc1 (configuration not stated),inactive,
O=C(CC1CCCCC1)NCc1ccccc1,inactive,
C=C(C)COc1ccc(-c2nc(N)ncc2-c2ccccc2OC)c(O)c1,inactive,
O=C1CN(C(=O)c2cc(F)cc(F)c2)c2ccccc2N1,inactive,
COc1ccc(CNC(=O)C2CCN(S(=O)(=O)c3ccc(SC)cc3)CC2)cc1,inactive,
O=C(Cc1csc(Nc2nc(=S)[nH]c3ccccc23)n1)NCCCN1CCN(c2cccc(Cl)c2)CC1,2.51 µM (active),
COc1ccc(C(=O)Nc2nncs2)c(OC)c1,inactive,
Cc1cccn2c(=O)c3cc(C(=O)NC4CCCCC4)sc3nc12,inactive,
CCN(CC(=O)Nc1ccc2c(c1)OCO2)S(=O)(=O)c1ccccc1,inactive,

Compound,Potency,"activity change, negative = inhibition"
CCOc1ccc(NC(=O)c2cccc3c2C(=O)N(CC2CCCO2)C3)cc1 (configuration not stated),inactive,
CC(=O)c1ccc(N2CCN(S(=O)(=O)c3ccc4c(c3)CC(=O)N4C)CC2)cc1,inactive,
CCc1cc(-c2n[nH]c(=S)n2CC(C)C)cs1,2.51 µM (active),
CCOc1ccc(C(O)Cc2nc3ccccc3n2C)cc1 (configuration not stated),inactive,
CCOC(=O)c1csc(CCNC(=O)c2oc3c(Cl)cc(C)cc3c2C)n1,inactive,
COc1ccc(C(=O)NCc2nnc(SCC(=O)NC3=NCCS3)n2C)cc1,inactive,
CCOc1cc(NC(=O)Nc2ccccc2)c(OCC)cc1NC(=O)CC,inactive,
COc1ccc(CNC(=O)c2c[nH]c3c(OC)cc(OC)cc3c2=O)cc1,inactive,
COc1ccc(Cc2nnc(NC(=O)c3cc(OC)c(OC)c(OC)c3)s2)cc1OC,7.08 µM (active),
Cc1ccc(N(C(=O)CNC(=O)c2ccco2)C(C(=O)NC2CCCC2)c2ccncc2)cc1 (configuration not stated),inactive,
Cc1ccc(NC(=S)NCc2ccccc2Cl)c(C)c1,6.31 µM (active),
COc1ccc(C2CC(c3cccs3)=NN2C(=O)CCC(=O)O)cc1OC (configuration not stated),inactive,
O=C(NCc1ccco1)/C(=C\c1cccc([N+](=O)[O-])c1)NC(=O)c1ccco1,inactive,
Cn1cc(/C=C/c2nc3ccccc3c(=O)n2-c2cccc([N+](=O)[O-])c2)c2ccccc21,,0.991% [at 10 µM] (inactive)
CCOc1cc(/C=C2\SC(N3CCCCC3)=NC2=O)ccc1O,inactive,
COc1cccc(OC)c1C(=O)Nc1c(C(=O)N2CCN(c3ccccn3)CC2)oc2ccccc12,inactive,
COCCN(CCOC)S(=O)(=O)c1ccc(/C(O)=C(\C#N)c2nc3ccccc3[nH]2)cc1,12.6 µM (active),
COc1cc(C(=O)Nn2c(CC(C)C)nc3ccccc3c2=O)cc(OC)c1OC,,-37% [at 1.91 µM] (inactive)
Cc1cc(NC(=O)CCN2CCN(Cc3ccccc3)CC2)ccc1Br,inactive,
N#CCC(=O)N/N=C/c1cn(Cc2ccc3ccccc3c2)c2ccccc12,12.6 µM (active),
COC(=O)N/N=C/c1ccc(/C=N/NC(=O)OC)cc1,inactive,
COc1ccc(-c2nc(CS(=O)CC(=O)NCc3ccccc3)c(C)o2)cc1OC (configuration not stated),inactive,

Compound,Potency,"activity change, negative = inhibition"
CCCCNC(=O)CCn1c(=S)[nH]c2cc3c(cc2c1=O)OCO3,inactive,
O=C(c1ccc2nc(N3CCOCC3)sc2c1)N1CCN(c2ccc(Cl)cc2)CC1,inactive,
COCCNc1nc(-n2nc(C)cc2C)nc2sc3c(c12)CCCC3,0.562 µM (active),
CCN(CC)CCn1c(/N=C/c2cc(Br)ccc2O)nc2ccccc21,3.98 µM (active),
CC(C)c1ccc(N(C(=O)c2ccco2)C(C(=O)NC2CCCC2)c2cccnc2)cc1 (configuration not stated),inactive,
NC(=O)Cn1cc(/C=N\NS(=O)(=O)c2ccccc2)c2ccccc21,inactive,
COc1ccc(OC)c(C(C)NC(=S)Nc2ccc(S(=O)(=O)Nc3ncccn3)cc2)c1 (configuration not stated),inactive,
Cc1cccc(NC(=O)CSCC(=O)Nc2nnc(C3CC3)s2)c1,inactive,
CCCc1ccc(-c2csc(NC(=O)Cc3cccs3)n2)cc1,12.6 µM (active),
CCCOc1ccc(Cc2c(O)nc(SC)[nH]c2=O)cc1C,inactive,
O=C(NC1CCCC1)C1CCN(C(=O)Nc2cccc(Cl)c2)CC1,inactive,
NS(=O)(=O)c1cccc(NC(=O)CSc2nc3ccccc3n2-c2ccccc2)c1,inactive,
NS(=O)(=O)c1ccc(NC(=S)NC(=O)c2cccc(Br)c2)cc1,11.2 µM (active),
CSC(=S)N/N=C/c1c[nH]c2ccccc12,0.398 µM (active),
COc1ccc(CN2CN(C3CCCC3)CSC2=S)cc1,7.94 µM (active),
Cc1ccc2oc(C(=O)N3CCN(C)C[C@@H]3C(C)C)c(C)c2c1,inactive,
CC1(C)C(C=C(Cl)Cl)C1C(=O)NC(O)C(=O)c1ccccc1 (configuration not stated),inactive,
O=C(NCC(=O)N(c1ccccc1)C(C(=O)NCC1CCCO1)c1ccccc1)c1cccs1 (configuration not stated),inactive,
C=CCNC(=S)N/N=C/c1ccc(OCc2ccccc2)cc1,inactive,
COc1cccc(CNS(=O)(=O)c2ccc3c(c2)N(C(C)=O)CCS3)c1,inactive,
S=C(NCc1ccco1)Nc1ccc2c(c1)OCCO2,inactive,
Cc1ccc(OCc2n[nH]c(=S)n2-c2ccc(C)cc2)cc1,inactive,

Compound,Potency,"activity change, negative = inhibition"
CCn1ccnc1CN1CCCC(C(=O)c2ccc3c4c(cccc24)CC3)C1 (configuration not stated),1.26 µM (active),
Cc1cc(/C=C2\SC(=O)N(C)C2=O)c(C)n1-c1cccc(C(=O)O)c1,inactive,
COc1cccc(CNn2cn[nH]c2=S)c1OCc1ccccc1,2.51 µM (active),
O=C(CN1CCCCCC1)Nc1ccc(Cl)cc1F,inactive,
COc1ccc(S(=O)(=O)Nc2ccccc2C(=O)N2CCCC2)cc1C,inactive,
O=S(=O)(c1ccc(Br)cc1)c1nc(-c2ccccc2)oc1N1CCOCC1,inactive,
Cc1ccc(NC(=O)Cn2nnc(C(=O)NCc3ccco3)c2N)c(C)c1,inactive,
O=C(CN1CCC(NC(=O)C2CC2)CC1)Nc1ccccc1[N+](=O)[O-],inactive,
COc1ccc2nc(Nc3nc(-c4cc5ccccc5oc4=O)cs3)sc2c1,7.08 µM (active),
CCOc1cc(C)ccc1OCc1nnc(SCC(=O)Nc2cccc(C(=O)O)c2)n1-c1ccccc1,inactive,
CCOc1ccc(CN2CCN(Cc3c[nH]c4ccccc34)CC2)cc1,inactive,
COc1ccccc1-c1n[nH]c2c1[C@H](C)CC[C@H]2C(C)C,3.16 µM (active),
COc1ccccc1NC(=O)c1cc(N2C(=O)C3C4CCC(C4)C3C2=O)ccc1Cl (configuration not stated),inactive,
COc1ccc(-n2c(=S)[nH]c3sc4c(c3c2=O)CCc2ccccc2-4)cc1,0.447 µM (active),
O=C(NC1CCCCCCC1)c1cccs1,inactive,
Cc1ccc(NS(=O)(=O)c2c(C)[nH]c(C)c2C(=O)N2CCCCC2)c(C)c1,inactive,
O=C(c1cc2cc(Br)cc(Br)c2oc1=O)N1CCOCC1,inactive,
Cc1cccc(C(=O)Nc2ccc(CC(=O)O)cc2)c1,7.94 µM (active),
CN(C)C(=O)Cn1c(=O)n(S(=O)(=O)c2ccccc2)c2ccccc21,inactive,
COc1ccc(-c2noc(C(C)NS(=O)(=O)c3ccc(NC(C)=O)cc3)n2)cc1 (configuration not stated),inactive,
CC(C)CNC(=O)C(=O)NCC(c1ccc2c(c1)OCO2)N1CCOCC1 (configuration not stated),inactive,
CC1=NN(Cc2ccccc2)C(=O)/C1=C/c1ccc(N(C)C)cc1,inactive,

Compound,Potency,"activity change, negative = inhibition"
O=C(NCc1ccc2c(c1)OCO2)C(=O)NCC1OCCN1S(=O)(=O)c1ccc(F)cc1 (configuration not stated),inactive,
Cc1cc(=O)cc(C)n1-c1ccc(Cl)c(Cl)c1,inactive,
CCc1ccc(NC(=O)CS(=O)CC(=O)N2CCN(c3ccccc3F)CC2)cc1 (configuration not stated),inactive,
CCN(c1cccc(C)c1)S(=O)(=O)c1ccc(-c2coc(C)n2)cc1,inactive,
Cc1nc2ccccc2n1CC(=O)N/N=C/c1cccnc1,inactive,
COc1ccc(-c2c(C#Cc3ccccc3)c3ccccc3n2C)cc1,inactive,
COc1ccccc1CNC(=O)C1CCN(S(=O)(=O)c2ccc3c(c2)CC(C)N3C(=O)C2CC2)CC1 (configuration not stated),inactive,
O=C(Nc1cccc(-n2cnnn2)c1)c1cccnc1,inactive,
CC1=CC(C)(C)Nc2ccc(OC(=O)C(Cc3ccccc3)N3C(=O)C4CCCCC4C3=O)cc21 (configuration not stated),inactive,
COc1ccc(C(=O)Nc2c(Cl)cc(Cl)cc2C(=O)N2CCC(C)CC2)cc1,inactive,
CC1CC(C)CN(C(=O)CCNC(=O)Cn2cnc3ccccc3c2=O)C1 (configuration not stated),inactive,
CCOC(=O)c1ccc(NC(=O)CNC(=O)c2ccco2)cc1,inactive,
CCc1ccc(N(C(=O)c2csnn2)C(C(=O)NC2CCCCC2)c2cccnc2)cc1 (configuration not stated),inactive,
O=C(COc1ccc(Cl)cc1)Nc1ccccc1CO,inactive,
O=S(=O)(NC1CCCCC1N1CCCCC1)c1ccc(Cl)cc1 (configuration not stated),inactive,
COc1cc(C)cc(CN2CCC(Cc3ccccc3)CC2)c1O,inactive,
O=C(NCc1ccncc1)C(=O)NCC1OCCN1S(=O)(=O)c1ccc(Br)cc1 (configuration not stated),inactive,
COc1cc(NC(=O)C2CC(c3ccccc3O)=NO2)c(OC)cc1Cl (configuration not stated),inactive,
CCC(=O)N1CCN(c2ccccc2NC(=O)COc2cccc(C)c2C)CC1,inactive,
